D1 agonist – agonists of human D1 dopamine receptor | P21728 | HEK293 T-REx D1 cells, calcium flux, agonist mode | activation, % at 2 µM | actives 1% (n = 360,000)
Target sequence (P21728 whole entry, looked up): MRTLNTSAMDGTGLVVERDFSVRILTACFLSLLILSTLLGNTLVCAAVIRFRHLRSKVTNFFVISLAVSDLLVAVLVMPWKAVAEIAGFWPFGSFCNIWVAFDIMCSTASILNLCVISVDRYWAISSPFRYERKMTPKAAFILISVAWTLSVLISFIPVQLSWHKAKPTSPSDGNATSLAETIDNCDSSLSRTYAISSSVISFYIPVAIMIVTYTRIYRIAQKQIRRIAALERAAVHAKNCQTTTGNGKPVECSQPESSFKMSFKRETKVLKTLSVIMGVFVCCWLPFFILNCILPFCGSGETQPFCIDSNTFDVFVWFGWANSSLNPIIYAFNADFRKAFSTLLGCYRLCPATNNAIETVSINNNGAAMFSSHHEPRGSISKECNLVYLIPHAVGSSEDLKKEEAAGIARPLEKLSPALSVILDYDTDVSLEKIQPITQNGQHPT
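Agonism was scored from calcium flux recorded over 180 s (1 read/s) after pintool compound addition, following a 10-cycle baseline. Cells were inducible force-coupled HEK293 TREx D1, plated overnight at 30 C and loaded with no-wash calcium dye.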
D1 PAM – potentiators of human D1 dopamine receptor. P21728. HEK293 TREx D1 cells, calcium flux, dopamine EC20 potentiation. potentiation, % at 10 µM. actives 0.036% (n = 360,000). AID 504651; in the data active = potentiation above about 30%
GRP78 ERSR act – inducers of ER stress response in human glioma cells. AID 602332. U87-MG GRP78 promoter luciferase reporter, 16 h. Potency, µM, actives largely listed as activators. actives 0.02% (n = 420,000); active = well fitted activation curve with a large enough effect; also: series mostly up to about 76 µM; nearly all actives have a fitted effect of over 35% in size
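ERSR induction read as luciferase luminescence (Bright-Glo, 10 min at room temperature) in stably transfected human U87-MG glioma cells exposed to compounds for 16 h, using GRP78 as sensor.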
D1 antag – antagonists of human D1 dopamine receptor. P21728. HEK293 TREx D1 cells, calcium flux, dopamine EC80; hits give low values. activity change, negative = inhibition, % at 10 µM. AID 504652. actives 3.2% (n = 360,000); in the data active = activity change below about -30%
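Allosteric or orthosteric antagonism assessed as attenuation of the calcium response to EC80 dopamine, added 180 s after compound, in induced HEK293 Trex D1 cells loaded with no-wash calcium dye.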
TRHR ag – activates the human TRH receptor. activation, % at 2 µM. actives 0.18% (n = 360,000). TRHR cells, calcium flux fluo-8, FDSS agonist mode. AID 493084
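Fluo-8-loaded TRHR cells; 10 s baseline, compound added, kinetic Ca2+ fluorescence read 1/s, agonist mode.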
TRHR enhancer – TRH receptor (human) allosteric enhancement. AID 493056. enhancement, % at 2 µM. actives 0.66% (n = 360,000). P34981. TRHR cells, fluo-8 calcium fluorescence, EC20 TRH enhancement; in the data active = enhancement above about 30%
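Enhancer read-out: after compound pinning and an initial kinetic agonist-mode read, an EC20 of TRH (10 nM final) was injected and fluo-8 calcium signal (Ex 480/Em 530) followed at 1 s/cycle for 100 cycles in TRHR-expressing cells.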
Hits are given with their value. Compounds with a hit are over-represented: about 4% of the library has one in this group of screens. Rule as the data show it, unless noted: active = activation above about 30%; inactive = the rest.

What do the screens show for `CCOc1ccc(NS(=O)(=O)c2c(C)nc3sccn3c2=O)cc1`?
D1 agonist: inactive; D1 PAM: inactive; GRP78 ERSR act: inactive; D1 antag: -33.8; TRHR ag: inactive; TRHR enhancer: inactive

How did O=C(c1ccco1)N1N=C(c2ccc(Br)cc2)CC1(O)C(F)(F)F (stereo unspecified) do in these assays?
D1 agonist: inactive; D1 PAM: inactive; GRP78 ERSR act: inactive; D1 antag: -45.7; TRHR ag: inactive; TRHR enhancer: inactive

How did Cc1oc(-c2ccccc2NC(=O)c2ccccn2)nc1CNC(=O)c1cccc(C#CC(C)(C)O)c1 do in these assays?
GRP78 ERSR act: inactive

How did CN(CC(=O)O)c1ccc(C=O)cc1 do in these assays?
GRP78 ERSR act: inactive

How did CCc1nn(CC(=O)N2CCN(c3cccc(Cl)c3)CC2)c(=O)c2cc3sccc3n12 do in these assays?
D1 agonist: inactive; D1 PAM: inactive; GRP78 ERSR act: inactive; D1 antag: inactive; TRHR ag: inactive; TRHR enhancer: inactive

How did Cc1c(C)n(C(=O)CN2CCC(C)CC2)c2ccccc12 do in these assays?
D1 agonist: inactive; D1 PAM: inactive; GRP78 ERSR act: inactive; D1 antag: inactive; TRHR ag: inactive; TRHR enhancer: 35

What do the screens show for `COc1cc(-c2cc(C)c3c(OC)ccc(OC)c3n2)cc2c1OCCN(C(=O)Cn1nc(C)cc1C)C2`?
GRP78 ERSR act: inactive

How did Cc1cccc(-n2ncc3c(NC4CCCC4)ncnc32)c1 do in these assays?
D1 agonist: inactive; D1 PAM: inactive; GRP78 ERSR act: inactive; D1 antag: -34; TRHR ag: inactive; TRHR enhancer: inactive

What do the screens show for `Cc1ccc(CS(=O)(=O)c2ccccc2-c2nnc(-c3ccc(Cl)cc3)o2)cc1`?
D1 agonist: inactive; D1 PAM: inactive; GRP78 ERSR act: inactive; D1 antag: -39; TRHR ag: inactive; TRHR enhancer: inactive

How did CCOC(=O)CC1C(=O)NCCN1S(=O)(=O)c1ccc(Cl)c(Cl)c1 (stereo unspecified) do in these assays?
D1 agonist: inactive; D1 PAM: inactive; GRP78 ERSR act: inactive; D1 antag: inactive; TRHR ag: inactive; TRHR enhancer: inactive

How did CC(=O)c1ccc(OCc2cc(C(=O)N(C)Cc3ccon3)no2)cc1 do in these assays?
D1 agonist: inactive; D1 PAM: inactive; GRP78 ERSR act: inactive; D1 antag: inactive; TRHR ag: inactive; TRHR enhancer: inactive

How did COc1cccc(CNC(=O)CCc2c(C)nn(-c3ccc(N4CCCC4)nn3)c2C)c1 do in these assays?
D1 agonist: inactive; D1 PAM: inactive; GRP78 ERSR act: inactive; D1 antag: -40.5; TRHR ag: inactive; TRHR enhancer: inactive

How did Nc1c(-c2nc(-c3ccccc3)cs2)c2ccccn2c1C(=O)c1ccc2c(c1)OCO2 do in these assays?
D1 agonist: 34.9; D1 PAM: inactive; D1 antag: inactive; TRHR ag: inactive; TRHR enhancer: inactive

What do the screens show for `CCN(CC)C(=O)c1ccc(-c2ccccc2)cc1`?
D1 agonist: inactive; D1 PAM: inactive; GRP78 ERSR act: inactive; D1 antag: inactive; TRHR ag: inactive; TRHR enhancer: inactive

What do the screens show for `Fc1ccc(-n2cc(-c3ccccc3)c3c(NN4CCOCC4)ncnc32)cc1`?
D1 agonist: inactive; D1 PAM: inactive; GRP78 ERSR act: inactive; D1 antag: -33; TRHR ag: inactive; TRHR enhancer: inactive

How did CC(C)CN(CCNC(=O)CN1C(=O)COc2ccc(S(=O)(=O)N3CCOCC3)cc21)CC(C)C do in these assays?
D1 agonist: inactive; D1 PAM: inactive; GRP78 ERSR act: inactive; D1 antag: inactive; TRHR ag: inactive; TRHR enhancer: inactive

What do the screens show for `CCc1nn(CC(=O)N2CCN(CC)CC2)c(=O)c2cc3sccc3n12`?
D1 agonist: inactive; D1 PAM: inactive; GRP78 ERSR act: inactive; D1 antag: inactive; TRHR ag: inactive; TRHR enhancer: inactive

Results for CCc1cccc(C)c1NC(=O)CCCn1nc(C)c2sc3ccccc3c2c1=O ?
D1 agonist: inactive; D1 PAM: inactive; GRP78 ERSR act: inactive; D1 antag: -38.6; TRHR ag: inactive; TRHR enhancer: inactive

How did CC(=O)Nc1ccccc1-c1nc(CNC(=O)c2ccc(-n3cccn3)cc2)c(C)o1 do in these assays?
GRP78 ERSR act: inactive

Bioassay records from PubChem BioAssay.
